Common to all, as to test: NCI-60 one-dose screen, 48 h (100 = growth as untreated, 0 = no growth, -100 = all killed)
What all share (details): 10 µM unless noted

Assay [1] concerns NCI-H23 lung.
In assay [2] the test system is NCI-H226 lung.
Assay [3] has as its system NCI-H322M lung.
The subject of assay [4] is HOP-62 NSCLC.
Assay [5] relates to NCI-H460 lung.
Assay [6] relates to HOP-92 NSCLC.
The subject of assay [7] is NCI-H522 lung.
The test system of assay [8] is A549/ATCC NSCLC.
Assay [9] concerns 786-0 renal.
Assay [10] deals with COLO 205 colon.
Assay [11] relates to DU-145 prostate.
Assay [12] has as its system K-562 leukemia.
Assay [13] deals with MALME-3M melanoma.
The test system of assay [14] is MDA-MB-231 breast.
The test system of assay [15] is RXF 393 renal.
For assay [16], the system named is SF-268 CNS.
Assay [17] deals with SF-295 CNS.
In assay [18] the test system is SF-539 CNS.
The subject of assay [19] is UACC-257 melanoma.
Assay [20] concerns M14 melanoma.

This passage reports growth results from PubChem BioAssay (NCI).

This is part of a sample that, as a whole, favours compounds with a hit. Of some 83,000 tested, about 20% had one in any assay.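 48-hour exposure, single concentration, 96-well plates; percent growth endpoint where 0 means no net growth. Active: below 10.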 A number with no mark means an inactive call. The source made the active and inactive calls.

On to `C#Cc1cccc(NC(=O)C2CCCCN2C(=O)CCl)c1` (stereo not given), for which the growth in [1] was -76.1% [8.25 µM] (active); in [2], -53.4% [8.25 µM] (active); in assay [3], 65.1% [8.25 µM]; in assay [4], 26.6% [8.25 µM]; in assay [5], 10.9% [8.25 µM]; in assay [6] it was -54.2% [8.25 µM] (active). For the same compound, the growth in assay [7] was -57% [8.25 µM] (active); in assay [8] it was 36.5% [8.25 µM]; in assay [9], -72.9% [8.25 µM] (active); in assay [10], -52.5% [8.25 µM] (active); in [11], -33.8% [8.25 µM] (active); in assay [12] it was 2.41% [8.25 µM] (active). Further, the growth was -86.7% [8.25 µM] (active) in assay [13]; -62% [8.25 µM] (active) in assay [14]; -87.8% [8.25 µM] (active) in assay [15]; -53.2% [8.25 µM] (active) in assay [16]; 52.4% [8.25 µM] in assay [17]; -91.1% [8.25 µM] (active) in assay [18]. In addition, the figures for the growth in assay [19] and in assay [20] were -0.384% [8.25 µM] (active) and -41.9% [8.25 µM] (active), respectively.
In the case of `COc1cccc(CNc2c3ccccc3nc3ccccc23)c1OC`, the growth was 32.4% in assay [1]; 51.6% in assay [2]; 41.6% in [3]; 51.2% in assay [4]; 11.6% in assay [5]; -2.4% (active) in [6]. The growth is 40.1% in assay [7]; 30.3% in assay [8]; 38.8% in assay [9]; 21.5% in assay [10]; 41.7% in [11]; 15.5% in assay [12]. Besides, the growth in assay [13] is 50.6%; in assay [14] it was 41.9%; in [15], 29.9%; in [16] it was 61.7%; in assay [17], 33%; in [18], 18.9%. In addition, the growth in assay [19] is 54.8%; in assay [20], 34.5%.
Regarding `C[C@@H]1CN(c2cnc(C(=O)Nc3cc(F)cc4cccnc34)cn2)C[C@H](C)N1`, the growth was 63% in assay [1]; 44.8% in assay [2]; 93.1% in assay [3]; 83.8% in [4]; 88.9% in assay [5]; 46% in [6]. In addition, the growth in [7] is 51.7%; in assay [8] it was 94.6%; in assay [9] it was 60.6%; in assay [10], 13%; in assay [11], 84.1%; in [12], 28.5%. The growth in assay [13] is 65.2%; in assay [14], 37.7%; in [15] it was 39.8%; in assay [16] it was 88.1%; in assay [17] it was 101%; in assay [18], 94.7%. In addition, the growth is 41.4% in assay [19] and 73.9% in [20].
As to `CN1C(=O)N2CN3CCCN(C3)CN3C(=S)NC1C23` (stereo not given), the growth in assay [1] was 103%; in [2], 99.6%; in [3], 105%; in [4] it was 104%; in assay [5], 105%; in assay [6], 98.7%. The growth in assay [7] was 95%; in [8] it was 87%; in [9], 102%; in assay [10], 117%; in assay [11] it was 103%; in assay [12] it was 97.1%. The growth is 112% in [13]; 104% in [14]; 109% in assay [15]; 99.8% in [16]; 105% in assay [17]; 103% in assay [18]. Also, the growth in assay [19] is 87.6%; in assay [20], 107%.
On to `O=c1oc2c(cc1-c1ccccc1)c[n+]([O-])c1ccccc21`, for which the growth in [1] was 101%; in assay [2], 93.5%; in [3], 104%; in assay [4], 99.2%; in [5] it was 98%; in assay [6], 86.4%. For the same compound, the growth in assay [7] is 98.9%; in assay [8], 98%; in assay [9] it was 90.3%; in assay [10], 102%; in [11], 103%; in assay [12] it was 92.6%. Further, the growth was 97.7% in [13]; 91.8% in assay [14]; 94.6% in [15]; 107% in [16]; 101% in assay [17]; 101% in assay [18]. Also, the figures for the growth in assay [19] and in assay [20] were 100% and 103%, respectively.
`COc1ccc(-c2nc3c(c(-c4ccc(Cl)cc4)nn3-c3ccccc3)c(-c3ccccc3)c2C#N)cc1`: the growth in assay [1] was 103%; in assay [2], 97.4%; in assay [3] it was 102%; in [4], 111%; in assay [5], 104%; in assay [6] it was 120%. The growth is 96.3% in [7]; 95.9% in [8]; 108% in assay [9]; 118% in assay [10]; 104% in assay [11]; 100% in [12]. Further, the growth in [13] is 103%; in assay [14], 111%; in assay [15], 134%; in assay [16], 106%; in assay [17] it was 102%; in [18] it was 103%. The growth in [19] is 95.9%; in assay [20], 92.3%.
With `O=C1OCC2=C1C(c1ccccc1)c1cc3c(cc1N2CCO)OCCO3` (stereo not given), the growth in [1] is 30.9%; in [2], 15.8%; in [3], 48.7%; in [4], 27.3%; in assay [5] it was 5.36% (active); in assay [6], 44.5%. In addition, the growth in assay [7] was -47.4% (active); in [8], 23.6%; in assay [9] it was 20.8%; in [10], -47.6% (active); in assay [11] it was -9.9% (active); in assay [12] it was 10.5%. The growth in [13] is 67.1%; in assay [14], 14.2%; in assay [15], 10.8%; in assay [16], 32.1%; in assay [17] it was 0.89% (active); in assay [18], -22.7% (active). Also, the growth in assay [19] is 47.3%; in assay [20], -21.8% (active).
